A selection: hits, their analogues and other compounds. The true share with any hit is near 1.6%.
PERK inhibitor: block of dimerizer-induced PERK translation repression, primary screen, PERK inhibitor project, CHO PERK-DD cells, SEAP luminescence, HTS; actives 0.17% (n = 220,000); AID 1416, 2008; Eukaryotic translation initiation factor 2-alpha kinase 3 (Homo sapiens), Q9NZJ5; inhibition, % at 5.6 µM; CHO PERK-DD fusion, SEAP luminescence translation reporter;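 active means inhibition above the mean inhibition of all tested compounds plus 3 SD, set separately per screening campaign, cut at about 2.9% in these data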;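 further: PERK kinase domain activated by AP20187 dimerizer at 100 nM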
Target sequence (Q9NZJ5 whole entry, looked up, the tested form may be a part): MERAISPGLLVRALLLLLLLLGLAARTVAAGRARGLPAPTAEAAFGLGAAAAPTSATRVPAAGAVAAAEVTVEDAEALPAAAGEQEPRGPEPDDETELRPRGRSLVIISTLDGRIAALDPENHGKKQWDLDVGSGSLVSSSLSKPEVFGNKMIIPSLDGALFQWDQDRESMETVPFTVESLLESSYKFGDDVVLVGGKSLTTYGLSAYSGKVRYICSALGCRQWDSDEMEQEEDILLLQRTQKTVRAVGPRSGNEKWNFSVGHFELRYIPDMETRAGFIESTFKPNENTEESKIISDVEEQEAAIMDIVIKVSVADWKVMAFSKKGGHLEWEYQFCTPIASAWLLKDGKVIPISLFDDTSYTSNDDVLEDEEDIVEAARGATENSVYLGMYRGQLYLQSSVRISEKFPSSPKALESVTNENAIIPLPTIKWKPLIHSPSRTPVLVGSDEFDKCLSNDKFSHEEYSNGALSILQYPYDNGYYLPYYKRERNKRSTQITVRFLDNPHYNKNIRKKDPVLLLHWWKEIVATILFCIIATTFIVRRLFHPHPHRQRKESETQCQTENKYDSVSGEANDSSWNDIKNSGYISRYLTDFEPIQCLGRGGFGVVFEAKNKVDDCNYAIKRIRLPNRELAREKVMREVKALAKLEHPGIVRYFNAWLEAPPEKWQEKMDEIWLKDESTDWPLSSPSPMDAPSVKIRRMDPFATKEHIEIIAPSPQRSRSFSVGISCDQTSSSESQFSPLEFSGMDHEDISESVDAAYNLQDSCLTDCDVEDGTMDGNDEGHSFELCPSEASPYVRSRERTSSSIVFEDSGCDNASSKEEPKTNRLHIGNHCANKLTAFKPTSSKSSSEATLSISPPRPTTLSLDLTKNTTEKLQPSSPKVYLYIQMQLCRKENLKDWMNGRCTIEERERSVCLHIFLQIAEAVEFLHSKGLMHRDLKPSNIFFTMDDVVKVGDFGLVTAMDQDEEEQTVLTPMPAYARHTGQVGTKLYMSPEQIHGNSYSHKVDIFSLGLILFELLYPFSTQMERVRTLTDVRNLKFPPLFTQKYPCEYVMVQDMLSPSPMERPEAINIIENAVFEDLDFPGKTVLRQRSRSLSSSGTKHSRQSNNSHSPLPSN
eIF4E-4G inh: eIF4E–eIF4G protein interaction inhibitors, primary screen, biochemical, uHTS, TR-FRET, eIF4GI fragment; Eukaryotic translation initiation factor 4E (Mus musculus) + Eukaryotic translation …; TR-FRET eIF4E-eIF4GI(517-606) binding, 2 h; inhibition, % at 21.7 µM; actives 0.37% (n = 220,000); AID 782, 2007;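 active means inhibition above about 30%, limit read from the data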
eIF4H FP inh: human eIF4H binding inhibitors, primary screen, translation initiation inhibitor project, biochemical, uHTS, fluorescence polarization; Eukaryotic translation initiation factor 4H (Homo sapiens), Q15056; eIF4H fluorescence polarization binding assay; inhibition, % at 35 µM; actives 0.94% (n = 290,000); AID 2012, 2009;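 further: calls also rest on retests at 20 µM and on dose response follow-up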
MLLE-PAM2 inh: inhibitors of PABP1 MLLE–PAM2 peptide binding, primary screen, biochemical, fluorescence polarization, FITC-PAM2, GST-MLLE; Polyadenylate-binding protein 1 (Homo sapiens), P11940; inhibition, % at 20 µM; actives 0.36% (n = 360,000); AID 588489, 2011; in the data active means inhibition above about 35%, passing the limit was not always enough
PABP polyA inh: PABP poly(A) RNA binding inhibitors, primary screen, biochemical, fluorescence polarization, uHTS | Polyadenylate-binding protein 1 (Homo sapiens), P11940 | inhibition, % at 35 µM | actives 1% (n = 290,000) | AID 2014, 2009;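 further: calls also rest on retests at 20 µM and on dose response follow-up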
Of the large screens only hits and unclear results are named; the others gave an inactive call; ! = not confirmed by another sample. Unless noted, how the calls were made is not given here.

S=C(c1ccc(-c2ccccc2Cl)o1)N1CCOCC1	MLLE-PAM2 inh 41
O=C(OCC1CC(c2ccccn2)=NO1)c1ccc(Br)cc1 (stereo not drawn)	eIF4E-4G inh 42
CCCCCCCCn1c(=O)c(C(=O)OC)c(N)c2ccccc21	none
COc1ccc(NC(=O)C(c2ccc(OC)cc2)N(C)C(=O)Cc2cccs2)cc1 (stereo not drawn)	none
CC(C)c1nc2c([nH]1)c(=O)n(C)c(=O)n2C	eIF4H FP inh 54
COCCn1c(-c2ccc(Br)cc2)csc1=Nc1cccnc1	none
COc1ccc(S(=O)(=O)NCCN2CCOCC2)cc1Br	none (no result: PERK inhibitor, eIF4E-4G inh)
O=C(CCN1C(=O)/C(=C\c2ccco2)SC1=S)Nc1ccc(C(=O)O)c(O)c1	none (no result: PERK inhibitor, eIF4E-4G inh, eIF4H FP inh, PABP polyA inh)
C=C(C)C(=O)Nc1cccc(C2=NOC3(C2)C[C@@H](C(N)=O)N(C(=O)CC(c2ccccc2)c2ccccc2)C3)c1 (stereo partly drawn)	eIF4H FP inh 90, PABP polyA inh 52 (no result: PERK inhibitor)
C=CCn1c(SCC(=O)Nc2c(C)cccc2C)nnc1-c1ccncc1	none
COc1ccc(OCc2nc(-c3ccc(F)c(F)c3)cs2)cc1	PERK inhibitor 3.3
Cc1ccc2nc3c(cc(C(=O)NCc4ccco4)c(=N)n3Cc3ccco3)c(=O)n2c1	eIF4H FP inh inconclusive, PABP polyA inh inconclusive
C#CCOCCOCCOCCNc1nc(N2CCN(C(=O)[C@H]([C@@H](C)CC)n3cc([C@@H](N)CO)nn3)CC2)nc(N2CCN(C(=O)[C@H]([C@@H](C)CC)n3cc([C@@H](N)CO)nn3)CC2)n1	none (no result: PERK inhibitor, MLLE-PAM2 inh)
CCOc1ccccc1-c1c2cc(O)c(=O)cc-2oc2cc(O)c(O)cc12	eIF4H FP inh inconclusive
Cc1cc(-c2n[nH]c(=S)n2/N=C/C=C/c2ccco2)n[nH]1	eIF4H FP inh 93.4, PABP polyA inh 65.2
CC1(C)CC(=O)C2=C(C1)NC(SCC(N)=O)=C(C#N)C21CCCCC1	MLLE-PAM2 inh 36
N=c1c(C(=O)NCCc2ccccc2)cc2c(=O)n3ccccc3nc2n1Cc1ccco1	eIF4H FP inh 93 (no result: PERK inhibitor, eIF4E-4G inh)
CCCCN1Cc2c(nc3cc(-c4ccco4)[nH]n3c2=O)C1=O	eIF4H FP inh 88, PABP polyA inh 84
Cc1ccc(C)c(NC2=C(Cl)C(=O)OC2OC(C)C)c1 (stereo not drawn)	eIF4H FP inh active, PABP polyA inh 68
Cc1c(O)nc(SCC(=O)Nc2ccc3c4c(cccc24)CC3)n(-c2ccccc2)c1=O	none
OCc1ncccc1O	none
COc1ccc(NC(=O)C(c2ccc(C)cc2)N(C)C(=O)Cc2cccs2)cc1 (stereo not drawn)	eIF4H FP inh 63, PABP polyA inh 5.4
CCOC(=O)N/N=C/C=C/c1ccccc1[N+](=O)[O-]	none
Cn1c(SCC(=O)Nc2sccc2C(N)=O)nc2ccccc2c1=O	none (no result: PERK inhibitor, eIF4E-4G inh, eIF4H FP inh, PABP polyA inh)
COc1ccc(C2C(C#N)=C(N)OC3=C2C(=O)CC(C)(C)C3)c([N+](=O)[O-])c1OC (stereo not drawn)	MLLE-PAM2 inh 45
Cc1cc(=O)[nH]c(SCC(=O)Nc2ccc3c(c2)OCCO3)n1	PERK inhibitor 3.3
C/C(CCc1ccc2c(c1)OCO2)=N\NC(=O)c1ccccc1	none
Cc1ccc(-c2ccc(/C=N/NC(=O)c3ccccc3O)o2)cc1	PERK inhibitor 3.1 (no result: MLLE-PAM2 inh)
O=C(CSc1nc2ccc([N+](=O)[O-])cc2[nH]1)NC1CCCCCC1	none
O=C(CCCSc1nc2ccccc2[nH]1)NCc1ccc(Cl)cc1	none
CC(=O)Nc1ccc(C(=O)/C=C/c2ccco2)cc1	eIF4H FP inh inconclusive, PABP polyA inh 3.8
O=C1c2ccccc2S(=O)(=O)N1CC(O)Cn1ccc2ccccc21 (stereo not drawn)	eIF4H FP inh 88, PABP polyA inh 97
COc1ccc(OCC(=O)Nc2ccccc2C(=O)NC(C)C)cc1	none
O=C1c2ccccc2S(=O)(=O)c2cc(C(=O)N3CCN(c4c(Cl)cncc4Cl)CC3)ccc21	none (no result: PERK inhibitor, eIF4E-4G inh, eIF4H FP inh, PABP polyA inh)
Cc1c(NC(=O)c2cc(C(C)C)on2)c(=O)n(-c2ccccc2)n1C	none
O=C(CSc1ccc(Cl)cc1)c1ccco1	eIF4H FP inh 87, PABP polyA inh 38
O=C(O)CCCN1C(=O)/C(=C\c2ccco2)SC1=S	eIF4H FP inh 100, PABP polyA inh 96
Cc1cc(NC(=O)/C=C\C(=O)O)c([N+](=O)[O-])cc1C	none
C/C=C/C=C\C(=O)Nc1cccc(C2=NOC3(C2)C[C@H](C(N)=O)N(C(=O)CC#N)C3)c1 (stereo partly drawn)	none (no result: PERK inhibitor)
Fc1ccc(CNCC2CCCO2)cc1 (stereo not drawn)	none (no result: PERK inhibitor, eIF4E-4G inh)
C=CCSc1nnc(-c2cc(C(C)(C)C)nn2Cc2ccc(F)cc2)n1C	none
O=C(CC(Sc1ccccc1)c1cccs1)c1ccco1 (stereo not drawn)	MLLE-PAM2 inh 37
CN1CCN(S(=O)(=O)c2cccc3nsnc23)CC1	none (no result: PERK inhibitor, eIF4E-4G inh)
COc1ccc(NC(=S)NC(NC(=O)c2ccc(Cl)cc2Cl)C(Cl)(Cl)Cl)c([N+](=O)[O-])c1 (stereo not drawn)	MLLE-PAM2 inh 36
COc1ccc(S(=O)(=O)C(C#N)c2nc3ccccc3nc2N2CCCCC2)cc1 (stereo not drawn)	eIF4H FP inh 97, PABP polyA inh 103
S=C(Nc1ccccc1)Nc1nc2ccccc2n1CCOc1ccccc1	none
COc1ccc(C(CC(=O)NCc2ccccc2)Sc2n[nH]c(-c3ccccc3)n2)cc1 (stereo not drawn)	eIF4H FP inh 85.6, PABP polyA inh 53.9
COC(=O)C1=C(C)NC(=O)C1(NS(=O)(=O)c1ccc(C)cc1)C(F)(F)F (stereo not drawn)	PABP polyA inh 8.5
Nc1ccc(C(=O)N/N=C/c2cn(Cc3ccc(F)cc3)c3ccccc23)cc1	none (no result: PERK inhibitor, eIF4E-4G inh)
O=C(NN1CCOCC1)c1cc(-c2ccc(Br)cc2)nc2ccccc12	eIF4E-4G inh 58
Cc1c(/C=N\NC(=O)c2c[nH]c3ccccc23)cnn1C	none
COc1ccc(NS(=O)(=O)c2ccc3oc(=O)ccc3c2)cc1	none (no result: PERK inhibitor, eIF4E-4G inh)
CCC(CC)C(=O)Nc1cc([N+](=O)[O-])ccc1Cl	PABP polyA inh 68
c1cc(CNc2ccc3c(c2)OCO3)ccn1	MLLE-PAM2 inh 80
O=C(N/N=C/c1ccc(-c2ccc(S(=O)(=O)Nc3ncccn3)cc2)o1)c1cc2ccccc2cc1O	eIF4H FP inh 82.6, PABP polyA inh 52.1
O=c1oc(/C=C/c2ccco2)nc2sc3c(c12)CCC3	eIF4H FP inh 73, PABP polyA inh 81
COc1ccccc1-c1nn2c(-c3ccco3)nnc2s1	eIF4H FP inh 59
